# Measured values as given in PubChem BioAssay AID1851 (National Center for Advancing Translational Sciences (NCATS), 2009).
# Hit rate of the full screen: of about 16,000 compounds, about 5,100 (32%) were called active. Not shown: some 25% with an inconclusive outcome. The call rests on the fitted dose curve; in most records, active means well fitted curve in the direction sought with a large enough effect; inconclusive means small, poorly fitted or top-dose-only effect, or effect the other way; inactive means no such curve, though single readings can be large or run the other way. The list shows a part of the results.
# Biological target: Cytochrome P450 3A4 (Homo sapiens) (UniProt P08684)
# Sequence (P08684 whole entry, looked up): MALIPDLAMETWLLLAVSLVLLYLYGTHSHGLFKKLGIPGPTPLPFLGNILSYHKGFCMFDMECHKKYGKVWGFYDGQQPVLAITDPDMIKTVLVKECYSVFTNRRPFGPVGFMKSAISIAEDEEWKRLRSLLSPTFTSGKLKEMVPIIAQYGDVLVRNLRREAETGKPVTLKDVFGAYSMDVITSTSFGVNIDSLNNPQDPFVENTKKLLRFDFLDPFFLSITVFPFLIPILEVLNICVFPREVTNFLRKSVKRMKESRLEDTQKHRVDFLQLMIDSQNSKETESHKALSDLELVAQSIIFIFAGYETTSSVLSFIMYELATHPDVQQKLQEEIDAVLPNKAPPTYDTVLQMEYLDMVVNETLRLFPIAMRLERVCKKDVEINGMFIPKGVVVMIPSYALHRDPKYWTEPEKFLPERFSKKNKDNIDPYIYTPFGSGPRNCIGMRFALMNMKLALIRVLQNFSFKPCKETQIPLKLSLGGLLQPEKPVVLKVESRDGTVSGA
# Assay: Cytochrome panel assay with activity outcomes
# Conditions: recombinant CYP, pro-luciferin dealkylation, luminescence, p450-cyp3a4; series mostly up to 57.1 µM; activity, negative = inhibition: at the top concentration
# On the % scale 0 is the no-effect control and ±100 the full control effect.
Structure (SMILES),"activity, negative = inhibition",AC50
CCC1CCCCN1Cc1cc(OC)c(O)c([N+](=O)[O-])c1 (centres undefined),-10.2% (inactive),
CCOC(=O)N1CCN(C(=O)c2ccc(NC(C)=O)cc2)CC1,-1.46% [at 2.29 µM] (inactive),
O=C(Nc1ccccc1)N1CC2(CCN(C(=O)c3ccco3)CC2)C1,22.3% (inactive),
CC(=O)Nc1ccc(-c2nnc(SCC(=O)c3ccc4c(c3)Cc3ccccc3-4)n2C)cc1,,12.6 µM (active)
N#Cc1c(-c2ccccc2)ccnc1Oc1ccccc1,12.9% (inactive),
CC(C)(C)COS(=O)OCC(C)(C)C,-4.89% [at 11.4 µM] (inactive),
O=c1nc(-c2ccccc2)cn[nH]1,2.11% (inactive),
COc1ccc(C(=O)NCc2ccc(-c3nc4ccccc4s3)cc2)cc1,,2.51 µM (active)
COc1cccc(CNC(=O)CCNC(=O)Cn2ccc3ccccc3c2=O)c1,,14.1 µM (active)
Cc1cccc(/C=N\Nc2cn[nH]c(=O)c2Cl)c1,,15.8 µM (active)
CCn1c(=O)[nH]c2cc(Cl)c(Cl)cc21,,12.6 µM (active)
CN=C1N[C@H](c2ccccc2)N(c2ccccc2)S1,,31.6 µM (active)
O=c1c(CCc2ccccc2)nc2cncnc2n1Cc1ccc(F)cc1,,3.16 µM (active)
O=C1C2Sc3[nH]c(=O)sc3C(c3ccccc3)C2C(=O)N1c1ccc(Cl)cc1 (centres undefined),,12.6 µM (active)
COc1ccc2oc(=O)c(NC(=O)C3CCCCC3)cc2c1,-7.77% (inactive),
Cc1ccc(-c2ccc(/C=N/NC(=S)Nc3ccccc3)o2)cc1[N+](=O)[O-],,7.08 µM (active)
CCCCc1cc(=O)oc2cc(OCC(=O)N(CC)CC)ccc12,-26.8% (inactive),
OC[C@@H](O)[C@@H](O)[C@@H](O)[C@@H](O)c1nc2ccc(Cl)cc2[nH]1,-5.7% [at 11.4 µM] (inactive),
CCc1ccc(N2CC(C(=O)N/N=C/c3cccc([N+](=O)[O-])c3)CC2=O)cc1 (centres undefined),-50% (inactive),
COc1ccccc1CCn1c(=O)c(-c2ccccc2)nc2cncnc21,,3.98 µM (active)
N#CCCn1c(=O)c(-c2ccccc2)nc2cnc(Oc3cccc(Cl)c3)nc21,-11.9% (inactive),
COc1cccc(-c2nc(NCCN3CCOCC3)c3ccccc3n2)c1,,12.6 µM (active)

Structure (SMILES),"activity, negative = inhibition",AC50
Cn1sc(NC(=O)c2ccccc2)nc1=O,0.56% (inactive),
O=C(N=NC(=O)c1ccc2c(O)n(C3CCCCC3)c(O)c2c1)c1cccnc1,,11.2 µM (active)
CCOc1cc(NC(=S)NCC2CCCO2)c(OCC)cc1NC(=O)c1ccccc1C (centres undefined),,12.6 µM (active)
Cc1nc(C(=O)Nc2ccc(Cl)cc2Cl)nn1-c1cc(OC(C)C)c(Cl)cc1Cl,-10.6% (inactive),
CNCCCCCCCCSc1nc(C(C)C)ccc1C(=O)c1cccs1,,2.51 µM (active)
OCCNc1nc2ccccc2[nH]1,,inactive
N#Cc1cccc(-c2nccc(NCc3ccccc3)n2)c1,,12.6 µM (active)
CN=c1nc(-c2ccccc2)n(-c2ccccc2)s1,,31.6 µM (active)
Cc1ccc(C(=O)Cn2nnc3c(sc4nc5c(c(-c6ccccc6)c43)CCC5)c2=O)cc1,-10.2% (inactive),
O=C(Nc1ccc(F)cc1)c1cc(S(=O)(=O)N2CCCCC2)cs1,,14.1 µM (active)
CCc1ccc2c(c1)c(N=NC1=NC(=O)CS1)c(O)n2CC,-22.3% (inactive),
COc1ccc(Oc2ncc3ncc(=O)n(C[C@H]4CCCO4)c3n2)cc1,,12.6 µM (active)
Cc1cc(-c2ccc(Cl)cc2)oc(=O)c1NC(=O)c1ccccc1,2.65% (inactive),
O=C(O)[C@H]1CN[C@H](C(=O)O)C1,0.628% (inactive),
O=[N+]([O-])c1cccc2cn[nH]c12,-10.3% (inactive),
Cc1ccc(C(=O)N/N=C\c2ccc[nH]2)cc1[N+](=O)[O-],16.8% [at 2.29 µM] (inactive),
COc1cc2c(cc1OC)/C(=C/C(=O)N1CCOCC1)NC(C)(C)C2,9.97% (inactive),
Cc1ccc(C(=O)NC2CCCCC2)cc1,-27.2% (inactive),
CC(C)=CCC/C(C)=C/CO/N=C1/C[C@@H](O)[C@@H](O)[C@@H]2[C@@H]3C(=O)N(C4CCCCC4)C(=O)[C@H]3CC[C@@H]12,-27% [at 11.4 µM] (inactive),
CC1(C)Cc2c(ccc3ccccc23)C(=O)N1,2.26% (inactive),
O[C@H](C[C@@H]1CCCCN1)c1ccc2c(c1)oc1ccccc12,-5% [at 11.4 µM] (inactive),
Cn1c(CN2CCOCC2)nnc1SCc1ccccc1,,10 µM (active)

Structure (SMILES),"activity, negative = inhibition",AC50
COc1ccc(-n2c(C)cc(C=O)c2C)cc1Cl,6.7% [at 2.29 µM] (inactive),
Cc1oc(-c2ccccc2Cl)nc1CSCC(=O)NC1CC1,,4.47 µM (active)
O=C(CC1(O)CCCCC1)OC1CCCC1,-11.8% [at 11.4 µM] (inactive),
Cc1ccccc1OCC(=O)OC1CCN(C)CC1,17.6% (inactive),
CN(CC(=O)Nc1cccc2c1CCCC2)S(=O)(=O)c1ccc(Br)cc1,,8.91 µM (active)
COc1ccc(OC(=O)c2ccncc2)cc1,-18.8% (inactive),
CN(Cc1ccccc1)S(=O)(=O)c1ccc(OCC(=O)N2CCOCC2)cc1,-0.529% (inactive),
C[C@@H](N1CCOCC1)[C@@](O)(c1ccccc1)c1ccccn1,-13% [at 11.4 µM] (inactive),
COc1ccc(C2CC(C(F)(F)F)n3nc(C(=O)N(C)Cc4cn(C)nc4C)c(Cl)c3N2)cc1 (centres undefined),,2.51 µM (active)
CCOC(=O)N1CCN(C(=O)CCn2nc(-c3ccccc3)ccc2=O)CC1,11.8% (inactive),
O[C@@H](C1=C/C(=C\c2ccncc2)c2ccccc21)c1ccncc1,,0.794 µM (active)
CC(C)CCNC(=O)C12CN(Cc3ccccc3)CC1C(c1cccc([N+](=O)[O-])c1)=NO2 (centres undefined),,12.6 µM (active)
Cc1ccc(C)c(C(=N)c2ccccc2Cc2ccccc2)c1,,3.98 µM (active)
Cc1cc(C)c2c(-n3cccc3)n[nH]c2n1,12.8% (inactive),
Nc1ccccc1CCCC(=O)O,0.683% [at 11.4 µM] (inactive),
COc1ccccc1-c1nnc(SCc2nc3ccccc3s2)n1C,,17.8 µM (active)
O=c1ccc(NS(=O)(=O)c2ccccc2)cn1Cc1ccc(Cl)c(Cl)c1,,6.31 µM (active)
COc1ccc(S(=O)(=O)N2CCCCCC2)cc1N(C)S(=O)(=O)c1ccc(Cl)cc1,-26.2% [at 2.29 µM] (inactive),
CCCc1cc(=O)oc2cc(OCc3nn[nH]n3)ccc12,-17.2% [at 2.29 µM] (inactive),
Cn1c(C(F)(F)F)nc2c(=O)oc3ccccc3c21,-20.1% (inactive),
